Bioassay records deposited in PubChem by The Scripps Research Institute Molecular Screening Center.
NOD2 RIPK2 PPI – blocks binding of human NOD2 to RIPK2 | O43353 | CHO BLA complementation NOD2-RIPK2, CCF4 ratio | inhibition, % at 4.98 µM | 360,000 tested, 0.38% active | AID 624267; in the data active = inhibition above about 21%;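 note: 0% = vehicle only and 100% = reference blocker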
Target sequence (O43353 whole entry, looked up): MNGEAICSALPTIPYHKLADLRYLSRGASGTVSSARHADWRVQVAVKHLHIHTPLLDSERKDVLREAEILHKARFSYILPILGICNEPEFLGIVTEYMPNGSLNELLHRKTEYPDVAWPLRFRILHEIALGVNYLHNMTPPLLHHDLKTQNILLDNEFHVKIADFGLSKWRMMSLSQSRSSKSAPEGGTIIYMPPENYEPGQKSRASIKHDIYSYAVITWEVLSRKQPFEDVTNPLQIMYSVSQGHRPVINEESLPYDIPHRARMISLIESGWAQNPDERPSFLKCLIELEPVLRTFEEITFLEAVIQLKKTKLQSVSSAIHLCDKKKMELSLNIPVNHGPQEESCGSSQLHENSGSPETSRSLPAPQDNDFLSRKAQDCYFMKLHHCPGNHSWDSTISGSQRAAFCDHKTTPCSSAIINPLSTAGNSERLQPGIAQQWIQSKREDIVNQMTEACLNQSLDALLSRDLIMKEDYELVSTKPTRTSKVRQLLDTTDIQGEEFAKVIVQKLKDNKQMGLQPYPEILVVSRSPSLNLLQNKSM
TLR4 MyD88 comp – blocks binding of human TLR4 to MyD88. O00206+Q99836. HeLa CL3-4 TLR4/MyD88 BLA complementation, FRET ratio. inhibition, % at 8.4 µM. 200,000 tested, 0.18% active; in the data active = inhibition above about 25%;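 note: 0% = vehicle and 100% = reference inhibitor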
TLR9-MyD88 inh – inhibitors of human TLR9-MyD88 binding; Q9NR96+Q99836; CHO BLA complementation TLR9-MyD88, CCF4 FRET ratio; inhibition, % at 4.98 µM; 340,000 tested, 0.21% active;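 active = inhibition above the mean over all tested compounds plus 3 SD, cut at about 21% in these data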;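 note: 0% = DMSO only wells and 100% = clavulanate BLA inhibitor control wells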
rCAG binder – molecules binding r(CAG) RNA repeats; r(CAG) RNA repeat, TO-PRO-1 dye displacement fluorescence; inhibition, % at 3 µM; 370,000 tested, 1.3% active; AID 651821;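 active = inhibition above the plate cutoff, the mean of all test compounds on that plate plus 3 SD, cut at about 35% in these data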;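 note: 0% = DMSO alone and 100% = 100 µM mitoxantrone as full dye displacement; higher means more dye released from RNA so lower well fluorescence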
ABHD5-PLIN5 inh – ABHD5-PLIN5 protein interaction inhibition. Split G. princeps luciferase complementation, luminescence, 4 h. inhibition, % at 4 µM. 360,000 tested, 0.78% active. Q00G26+Q8WTS1. AID 602281;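 active = inhibition above the mean inhibition across every tested compound plus 3 SD, cut at about 22% in these data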;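 note: 0% = DMSO only wells and the 100% control is not disclosed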
PRMT1 FP inh – inhibitors of human PRMT1; inhibition, % at 2.79 µM; Q99873; recombinant PRMT1, activity-based probe fluorescence polarization; AID 652257; 370,000 tested, 1.3% active;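 active = inhibition above about 21% made by adding two undisclosed values, limit read from the data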
rCAG binder conf – r(CAG) RNA repeat binding, confirmation; shares compounds with rCAG binder; TO-PRO-1 dye displacement fluorescence; inhibition, % at 3 µM; 4,300 tested, 70% active;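 active = inhibition above a per-plate cutoff, the mean inhibition of sample wells plus 3 SD, cut at about 35% in these data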;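 note: loss of TO-PRO-1 fluorescence as compound displaces dye from 1x1 AA loop RNA; 0% = DMSO only wells and 100% = 100 µM mitoxantrone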
dCAG dye counter – disrupts DNA CAG TO-PRO-1 complex, flagging rCAG hits | shares compounds with rCAG binder | d(CAG) DNA oligo TO-PRO-1 dye displacement, fluorescence | inhibition, % at 3 µM | 4,300 tested, 94% active | AID 652068;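 active = inhibition above its plate's cutoff, the mean test-well inhibition plus 3 SD, cut at about 4.8% in these data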;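 note: 0% = DNA dye mix with DMSO and 100% = 100 µM mitoxantrone; hits displace the dye from DNA and so lower well fluorescence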
Numbers without * were called inactive; / = no result given. Shown are actives, neighbours in structure and some others; about 3.3% of the full set was active somewhere.

SMILES | NOD2 RIPK2 PPI | TLR4 MyD88 comp | TLR9-MyD88 inh | rCAG binder | ABHD5-PLIN5 inh | PRMT1 FP inh | rCAG binder conf | dCAG dye counter
CN(C)c1ccc(N/C=C/C(=O)C(C)(C)C)cc1 | -5 | 0 | -9 | 8 | -9 | 9 | / | /
Cc1ccccc1S(=O)(=O)N1CCCc2nc(-c3ccccc3)ccc21 | / | / | / | 0 | / | -4 | / | /
CC(=O)c1ccc(Nc2nc3ccccc3nc2NS(=O)(=O)c2cccs2)cc1 | -4 | / | 10 | 33 | -2 | 3 | / | /
Cc1ccc2ccc(C3C(=O)c4ccccc4C3=O)nc2c1 | -13 | -13 | -2 | 4 | 9 | 0 | / | /
O=C(N/N=C/c1ccccc1C(=O)O)c1cc(-c2ccc3c4c(cccc24)CC3)n[nH]1 | 4 | 3 | -1 | 58* | -4 | 6 | 62* | 24*
N=C1S/C(=C\c2ccco2)C(=O)N1c1ccc2c(c1)OCO2 | 0 | 0 | 0 | 38* | 11 | 18 | 26 | 12*
COc1ccc(OC)c(C(=O)c2c(C)oc3cc([N+](=O)[O-])c(O)c([N+](=O)[O-])c23)c1 | -18 | / | -4 | 35* | 4 | -2 | 21 | 4
O=C(O)c1cccc(N/N=C/c2ccc(F)c(F)c2)c1 | -2 | -4 | -19 | 7 | -2 | 4 | / | /
Cc1ccc(C2c3[nH]c4ccccc4c3C[C@H]3C(=O)N(c4ccccc4C(=O)N4CCC(C(=O)O)CC4)C(=O)N23)cc1 (stereo not given in full) | 4 | / | -13 | 32 | -11 | -4 | / | /
CCc1c(O)nc(SCC(=O)Nc2nc3ccccc3s2)n(-c2ccc(C)cc2)c1=O | 1 | / | -2 | 0 | 3 | -5 | / | /
Cc1ccc(OCC(=O)N/N=C\c2c(C)[nH]n(-c3ccccc3)c2=O)c([N+](=O)[O-])c1 | -4 | 7 | 5 | 31 | -9 | 0 | / | /
CCC(c1nnnn1C(C)(C)C)N1CCN(C/C=C/c2ccccc2)CC1 (stereo not given) | -11 | / | / | -1 | 1 | 4 | / | /
Cc1ccccc1C(=O)N1CCC(C(=O)NN2C(=O)NC3(CCCCC3)C2=O)CC1 | -10 | / | -7 | -1 | 5 | 0 | / | /
Cc1cc(=O)oc2c(CN3CCN(C)CC3)c(O)c(Cl)cc12 | -15 | 7 | -3 | 4 | -2 | -3 | / | /
COCC(=O)Nc1ccc2c(c1)C(=O)N(C)[C@@H]1CC[C@@H](CC(=O)OC)O[C@H]1CO2 | / | / | / | 1 | / | 0 | / | /
CN(C)S(=O)(=O)N1C(=O)c2ccccc2C1=O | -6 | / | -8 | 1 | 3 | -2 | / | /
O=C(OC12CCCN(C1)/C(=C/c1cccnc1)C2)c1cccc(F)c1 (stereo not given) | / | / | / | 6 | / | -1 | / | /
Cc1ccc2nc(-c3ccc(NC(=O)CSCC(=O)O)cc3)sc2c1 | 0 | / | 0 | 53* | 11 | -7 | 39* | 11*
Cc1ccc(S(=O)(=O)Nc2cc(-c3ccc(Cl)cc3)nn2C)cc1 | -17 | / | / | 48* | 3 | -4 | 48* | 11*
Cc1ccccc1OCC(=O)N/N=C/c1sc(=O)n(Cc2cccc(C(=O)O)c2)c1Cl | -11 | / | -4 | 46* | 3 | 5 | 40* | 11*
Cc1cc(-c2n[nH]c(=S)n2N=Cc2ccc(-c3ccccc3)cc2)n[nH]1 | / | / | / | 42* | / | 8 | 35* | 8.9*
CCOc1ccc(C(=O)Oc2cc(C)[nH]c(=O)c2[N+](=O)[O-])cc1 | -14 | / | -10 | 74* | 0 | 4 | 0 | -1
CCCOc1cccc(-c2cc(C(=O)NNC(=S)NCC)c3ccccc3n2)c1 | -3 | 6 | -2 | 58* | -15 | -6 | 56* | 20*
CCC1CCCCN1S(=O)(=O)c1ccc(NC(=O)CSc2ncccc2C(=O)O)cc1 (stereo not given) | -23 | 6 | -4 | 39* | 2 | 3 | 34 | 11*
CCN1C(=O)CC(Sc2ccccc2C(=O)O)C1=O (stereo not given) | -12 | -3 | -12 | 0 | 13 | -1 | / | /
COc1cc(/C=C2/SC(=O)NC2=O)ccc1OCc1ccccc1 | 3 | / | -4 | 59* | 20 | 8 | 51* | 13*
